Source: PubChem
A selection: hits, their analogues and other compounds. The true share with any hit is near 0.95%.
Giardia FBPA inh: blocks Giardia fructose-bisphosphate aldolase activity; purified Giardia FBPA; 290,000 tested, 0.71% active; Potency, µM (titrated, usually from 59.6 µM), for the others: at the top dose activity, negative = inhibition, hits mostly inhibitors; AID 2451; A8B2U2; note: nearly all actives have a fitted effect of over 55% in size
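40 nM FBPA preincubated 10 min at RT with compound (up to 57.5 uM final), then substrate plus GAPDH/TPI/NAD/arsenate coupling and diaphorase/resazurin added. Fluorescence read after 20 min at RT, 525/598 nm.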
TbPYK inhibitor: inhibitors of Trypanosoma brucei pyruvate kinase | TbPYK enzyme, Kinase-Glo Plus ATP luminescence, 45 min | Potency, µM (doses to about 76.8 µM), for the others: top-dose activity, negative = inhibition, usual class: inhibitors | 410,000 tested, 0.12% active; note: nearly all actives have a fitted effect of over 50% in size
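ADP (130 uM final) triggers the TbPYK reaction after compound addition; incubation is 45 min at room temperature. Kinase-Glo Plus is then added and luminescence imaged. Normalized data are fitted to concentration-effect curves.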
RE007 growth inh: less growth of the S. pombe RE007 Vpr strain. 360,000 tested, 0.21% active. AID 651644. Potency, µM (doses to about 92.2 µM), without a hit: at the highest dose activity change, negative = less growth, most hits filed as inhibitors. S. pombe RE007 Vpr strain, BacTiter-Glo ATP luminescence, 24 h; active = well fitted falling curve with a large enough effect; inconclusive = small, poorly fitted or top-dose-only effect; inactive = no such curve, though single readings can be large or run the other way; note: nearly all actives have a fitted effect of over 50% in size
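Fission yeast strain RE007, carrying one chromosomally integrated HIV-1 vpr copy, was seeded at OD 0.01 in PMG+AL medium with 23 nL pinned compound. After 24 h at 30 °C and 99% humidity, viability was read by BacTiter-Glo luminescence.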
LmPK inh: blocks Leishmania mexicana pyruvate kinase activity; Q27686; purified LmPK, Kinase-Glo ATP luminescence, 1 h; Potency, µM (top dose mostly 57.5 µM), for the others: top-dose activity change, negative = inhibition, actives largely listed as inhibitors; 290,000 tested, 0.37% active
Target sequence (Q27686 whole entry, looked up): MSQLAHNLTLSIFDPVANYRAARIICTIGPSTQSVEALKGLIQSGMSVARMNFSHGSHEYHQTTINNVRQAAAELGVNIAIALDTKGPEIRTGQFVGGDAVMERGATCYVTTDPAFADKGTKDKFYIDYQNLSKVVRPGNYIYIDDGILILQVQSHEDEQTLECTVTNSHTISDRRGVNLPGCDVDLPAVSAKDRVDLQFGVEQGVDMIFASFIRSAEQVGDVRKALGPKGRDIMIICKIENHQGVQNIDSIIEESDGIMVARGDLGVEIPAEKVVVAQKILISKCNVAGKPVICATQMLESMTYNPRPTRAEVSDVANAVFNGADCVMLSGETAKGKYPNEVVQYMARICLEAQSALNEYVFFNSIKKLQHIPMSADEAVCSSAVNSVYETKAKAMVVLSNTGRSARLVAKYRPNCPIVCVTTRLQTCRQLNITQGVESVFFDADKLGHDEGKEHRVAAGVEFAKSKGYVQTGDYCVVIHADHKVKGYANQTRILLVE
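Purified LmPK (0.1 nM) converted ADP (0.1 mM) to ATP with PEP (0.5 mM) in imidazole buffer pH 7.2 with KCl and MgCl2, 1 h at room temperature. ATP was read by Kinase-Glo luminescence; data normalized to uninhibited and no-enzyme controls.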
* marks the source's active call; other numbers are inactive results; [ ] = another dose, or the depositor's remark. Unless noted, calls come from the whole dose curve; as a rule, active = well fitted curve in the direction sought with a large enough effect; inconclusive = small, poorly fitted or top-dose-only effect, or another doubt; inactive = no such curve, though single readings can be large; an effect the other way counts as inactive or inconclusive. % is set by controls: 0 for no effect and ±100 for the full control effect; potency is the fitted concentration of half-maximal effect.

How did CCOC(=O)/C(N=Nc1ccc(C(=O)O)cc1[N+](=O)[O-])=C(\C)O do in these assays?
Giardia FBPA inh: 0.0%; TbPYK inhibitor: 0.6%; RE007 growth inh: 2.6%; LmPK inh: -18.5%

What do the screens show for `OCCN1CCN(C(=S)c2ccc(Cl)cc2)CC1`?
Giardia FBPA inh: -16.5%; TbPYK inhibitor: inconclusive; RE007 growth inh: 18.2%; LmPK inh: -4.7%

Results for COc1ccc(CNc2nc3ccccc3n2C)c(OC)c1 ?
Giardia FBPA inh: -4.6%; TbPYK inhibitor: -16.6%; RE007 growth inh: -16.4%; LmPK inh: 17.8µM*

How did Cc1ccc(S(=O)(=O)N(C)C[C@H]2OCCCC[C@@H](C)Oc3ccc(N(C)C)cc3C(=O)N([C@H](C)CO)C[C@@H]2C)cc1 do in these assays?
TbPYK inhibitor: 7.94µM*; RE007 growth inh: 2.8%

Results for Clc1ccc(/C=N/N2CCN(Cc3ccccc3Cl)CC2)cc1 ?
Giardia FBPA inh: 0.3%; TbPYK inhibitor: -1.6%; RE007 growth inh: inconclusive; LmPK inh: 6.5%

How did CC(=O)C(Sc1nc(N(C)C)nc(N(C)C)n1)C(=O)Nc1ccccc1 (stereo unspecified) do in these assays?
Giardia FBPA inh: 13.2%; TbPYK inhibitor: -4.7%; RE007 growth inh: 2.7%; LmPK inh: -1.5%

Results for CC(/C=N/N1CCN(c2ccccc2)CC1)=C\c1ccco1 ?
Giardia FBPA inh: 1.2%; TbPYK inhibitor: inconclusive; RE007 growth inh: -23.5%; LmPK inh: 12.6µM*

What do the screens show for `CCN(CC)c1ccc(/C=C2\NC(=O)NC2=O)cc1`?
Giardia FBPA inh: -9.2%; TbPYK inhibitor: -5.3%; RE007 growth inh: 9.9%; LmPK inh: 2.0%

What do the screens show for `CCc1ccc2oc(C(=O)Nc3ccccc3OC)cc(=O)c2c1`?
TbPYK inhibitor: 6.9%

Results for CC(=O)Nc1ccc(SCC(=O)O)cc1 ?
Giardia FBPA inh: 3.3%; TbPYK inhibitor: -0.3%; RE007 growth inh: -9.4%; LmPK inh: -0.4%

How did Cc1oc2ncnc(N3CCOCC3)c2c1C(=O)N(Cc1ccccc1)C(C)C do in these assays?
TbPYK inhibitor: 0.8%

Results for COc1cc2c(cc1OC)n(CC(=O)c1ccc(C)cc1)c(=O)n1nc(CCn3nc(C)cc3C)nc21 ?
TbPYK inhibitor: 0.7%

How did CC(=O)ON=C1C=CC(=C(C#N)c2ccccc2)C=C1 do in these assays?
TbPYK inhibitor: inconclusive; RE007 growth inh: 3.98µM*

How did Oc1ccccc1/C=N/Nc1nccnc1Cl do in these assays?
Giardia FBPA inh: -8.9%; TbPYK inhibitor: -8.0%; RE007 growth inh: inconclusive; LmPK inh: 15.8µM*

Results for CCCCCCn1c(-c2cccs2)n[nH]c1=S ?
Giardia FBPA inh: 0.2%; TbPYK inhibitor: 2.82µM*; RE007 growth inh: -9.2%; LmPK inh: -29.2%

What do the screens show for `Cc1ccc(C)c(N2CCN(C(=O)c3cc(C)nc4c3c(C)nn4-c3ccccc3)CC2)c1`?
TbPYK inhibitor: -3.4%

How did CCNC(=O)Oc1ccc[nH]c1=O do in these assays?
Giardia FBPA inh: 3.97µM*; TbPYK inhibitor: 7.0%; LmPK inh: -4.4%

Results for COCCn1c2c([n+](Cc3cnccn3)c1C)C(=O)c1ccccc1C2=O ?
TbPYK inhibitor: 0.0%

What do the screens show for `CC(C)[C@@]1(NC(=O)[C@H]2C[C@H]3c4cccc5[nH]cc(c45)C[C@@H]3N(C)C2)O[C@]2(O)[C@H]3CCCN3C(=O)CN2C1=O` (tested in a mixture with another compound)?
TbPYK inhibitor: -0.4%

Results for Cc1cc(C)cc(N2C(=O)CC(Sc3nnnn3-c3ccccc3)C2=O)c1 (stereo unspecified) ?
TbPYK inhibitor: -14.7%; RE007 growth inh: -17.4%; LmPK inh: -5.5%

What do the screens show for `O=C(CCNc1ccccc1)c1ccc2c(c1)OCO2`?
Giardia FBPA inh: 5.9%; TbPYK inhibitor: 3.4%; RE007 growth inh: 31.6µM*; LmPK inh: -12.8%

What do the screens show for `Cc1ccc(NC(=O)Nn2cnnc2)c(C)c1`?
Giardia FBPA inh: 9.0%; TbPYK inhibitor: -3.8%; RE007 growth inh: 15.1%; LmPK inh: 5.3%

What do the screens show for `Nc1cccc(-c2nc3ccccc3s2)c1`?
Giardia FBPA inh: -3.8%; TbPYK inhibitor: -12.9%; RE007 growth inh: inconclusive; LmPK inh: 14.1µM*

Results for O=C(O)c1ccccc1SC1CC(=O)N(c2cccc3ccccc23)C1=O (stereo unspecified) ?
Giardia FBPA inh: 2.9%; TbPYK inhibitor: -26.2%; RE007 growth inh: 7.94µM*; LmPK inh: 7.0%

What do the screens show for `Cc1ccsc1-c1n[nH]c(=S)n1CC(C)C`?
Giardia FBPA inh: -10.7%; TbPYK inhibitor: inconclusive; RE007 growth inh: 12.6%; LmPK inh: 14.1µM*

Results for CC(C)[C@H](NC(=O)c1ccc(Cl)cc1Cl)C(=O)NNC(=O)c1ccco1 ?
TbPYK inhibitor: 4.6%; RE007 growth inh: 10.7%

Results for Fc1ccc(-c2cn3ccccc3n2)cc1 ?
Giardia FBPA inh: -3.8%; TbPYK inhibitor: -17.8%; RE007 growth inh: -21.7%; LmPK inh: -23.3%

Results for CCCCc1ccc(-c2ccc(Br)cc2)nc1 ?
Giardia FBPA inh: -0.5%; TbPYK inhibitor: 3.0%; RE007 growth inh: 15.5%; LmPK inh: -10.9%

Results for Fc1cccc(Cl)c1/C=C/c1cnc2ccccc2n1 ?
Giardia FBPA inh: 2.8%; TbPYK inhibitor: inconclusive; RE007 growth inh: -2.7%; LmPK inh: -18.3%

Results for O=C(NCC1CCCO1)c1sc(=S)n2c1[nH]c(=O)c1ccc(C(=O)N3CCCCC3)cc12 (stereo unspecified) ?
Giardia FBPA inh: -4.8%; TbPYK inhibitor: inconclusive; RE007 growth inh: -6.9%; LmPK inh: 20µM*

What do the screens show for `Cc1ccc2nc(Cl)c3nnnn3c2c1`?
Giardia FBPA inh: 10.6%; TbPYK inhibitor: 0.3%; RE007 growth inh: 25.1µM*; LmPK inh: -4.0%

Results for COc1cccc(/C=N/Nc2nccnc2Cl)c1O ?
Giardia FBPA inh: 10.4%; TbPYK inhibitor: inconclusive; RE007 growth inh: 35.5µM*; LmPK inh: 10µM*

How did Cc1ccc2oc(=O)c(/C=C(\O)C(C)(C)C)nc2c1 do in these assays?
Giardia FBPA inh: -25.5%; TbPYK inhibitor: 12.1%; RE007 growth inh: -7.1%; LmPK inh: 1.5%

What do the screens show for `CCOC(=O)c1c(C)oc2c1c1c(c3ccccc32)OCN(CCCC(=O)O)C1`?
Giardia FBPA inh: inconclusive; TbPYK inhibitor: 1.1%; RE007 growth inh: -9.1%; LmPK inh: 3.4%

How did COc1ccc(-c2nc3ccccc3s2)cc1O do in these assays?
Giardia FBPA inh: -3.2%; TbPYK inhibitor: -18.8%; RE007 growth inh: inconclusive; LmPK inh: 15.8µM*

What do the screens show for `CCOc1ccc(C(=O)NC(=S)Nc2ccccn2)cc1[N+](=O)[O-]`?
Giardia FBPA inh: inconclusive; TbPYK inhibitor: -1.4%; RE007 growth inh: 3.0%; LmPK inh: -11.4%

What do the screens show for `Cc1oc(=O)c(NC(=O)c2ccccc2)cc1C(N)=O`?
Giardia FBPA inh: -3.3%; TbPYK inhibitor: 2.9%; RE007 growth inh: -4.8%; LmPK inh: -3.1%
